The supplement of paper PMC11732987, “Enantioselective OTUD7B fragment discovery through chemoproteomics screening and high-throughput optimisation” (Communications Chemistry, 2025)

Legend:
Assay in all cases: log2 ratio of Biotin-Ahx-Ub-VS probe labelling (fragment/DMSO); higher = less target engagement (more negative = stronger competition), active = hit call of the paper (q ≤ 0.05, log2 ratio ≤ -1)
Details in all cases: compound concentration: 200 uM; treatment time: 3 h
ALG13 = molecular target: T1, ALG13 (UniProt Q9NP73)
T1 sequence (whole entry): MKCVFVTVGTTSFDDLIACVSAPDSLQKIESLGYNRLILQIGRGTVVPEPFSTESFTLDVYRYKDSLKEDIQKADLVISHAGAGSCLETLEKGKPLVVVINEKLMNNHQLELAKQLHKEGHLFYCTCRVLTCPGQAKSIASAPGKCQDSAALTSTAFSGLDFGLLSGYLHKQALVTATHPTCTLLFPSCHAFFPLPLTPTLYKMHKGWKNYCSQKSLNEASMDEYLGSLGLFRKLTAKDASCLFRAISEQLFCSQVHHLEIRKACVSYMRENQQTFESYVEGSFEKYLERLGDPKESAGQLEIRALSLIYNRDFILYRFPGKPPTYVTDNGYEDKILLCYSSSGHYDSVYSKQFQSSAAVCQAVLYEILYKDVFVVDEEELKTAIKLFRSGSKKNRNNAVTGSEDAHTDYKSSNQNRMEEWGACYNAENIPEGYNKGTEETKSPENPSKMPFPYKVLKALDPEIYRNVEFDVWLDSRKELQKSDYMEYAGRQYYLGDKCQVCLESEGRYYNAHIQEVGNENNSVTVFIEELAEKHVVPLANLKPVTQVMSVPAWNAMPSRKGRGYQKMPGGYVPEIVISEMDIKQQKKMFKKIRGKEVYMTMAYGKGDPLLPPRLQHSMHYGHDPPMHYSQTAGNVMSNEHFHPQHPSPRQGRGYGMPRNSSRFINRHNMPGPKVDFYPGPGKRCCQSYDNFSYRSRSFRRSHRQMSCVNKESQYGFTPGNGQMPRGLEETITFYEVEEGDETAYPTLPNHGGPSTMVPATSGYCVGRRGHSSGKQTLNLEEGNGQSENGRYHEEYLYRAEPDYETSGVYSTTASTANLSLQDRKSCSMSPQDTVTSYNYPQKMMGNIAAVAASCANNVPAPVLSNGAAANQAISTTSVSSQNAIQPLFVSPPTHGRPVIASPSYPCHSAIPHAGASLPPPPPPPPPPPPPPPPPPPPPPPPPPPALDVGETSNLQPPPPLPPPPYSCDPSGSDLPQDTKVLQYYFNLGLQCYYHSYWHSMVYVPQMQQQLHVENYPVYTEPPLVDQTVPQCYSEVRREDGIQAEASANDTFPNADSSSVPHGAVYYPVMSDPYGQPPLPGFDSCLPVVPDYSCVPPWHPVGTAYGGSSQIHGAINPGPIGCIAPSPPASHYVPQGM
Procedure, shortened: (§1)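 Fragment (200 µM) or vehicle was incubated for 3 h with triplicate HEK293T lysate samples of 495 µg, which were then treated with Biotin-Ahx-Ub-VS at 0.5 µM final for 1 h. Labelled DUBs were enriched on NeutrAvidin, digested with LysC and trypsin, and analysed by diaPASEF LC-MS/MS. Values are average log2 fragment/vehicle ratios from an unpaired t-test on global-median-normalised Spectronaut label-free quantities, using proteins with ≥2 unique peptides.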

ATXN3 = ATXN3 (UniProt P54252)
Procedure, shortened: as §1

BAP1 = molecular target: T2, BAP1 (UniProt Q92560)
T2 sequence (whole entry): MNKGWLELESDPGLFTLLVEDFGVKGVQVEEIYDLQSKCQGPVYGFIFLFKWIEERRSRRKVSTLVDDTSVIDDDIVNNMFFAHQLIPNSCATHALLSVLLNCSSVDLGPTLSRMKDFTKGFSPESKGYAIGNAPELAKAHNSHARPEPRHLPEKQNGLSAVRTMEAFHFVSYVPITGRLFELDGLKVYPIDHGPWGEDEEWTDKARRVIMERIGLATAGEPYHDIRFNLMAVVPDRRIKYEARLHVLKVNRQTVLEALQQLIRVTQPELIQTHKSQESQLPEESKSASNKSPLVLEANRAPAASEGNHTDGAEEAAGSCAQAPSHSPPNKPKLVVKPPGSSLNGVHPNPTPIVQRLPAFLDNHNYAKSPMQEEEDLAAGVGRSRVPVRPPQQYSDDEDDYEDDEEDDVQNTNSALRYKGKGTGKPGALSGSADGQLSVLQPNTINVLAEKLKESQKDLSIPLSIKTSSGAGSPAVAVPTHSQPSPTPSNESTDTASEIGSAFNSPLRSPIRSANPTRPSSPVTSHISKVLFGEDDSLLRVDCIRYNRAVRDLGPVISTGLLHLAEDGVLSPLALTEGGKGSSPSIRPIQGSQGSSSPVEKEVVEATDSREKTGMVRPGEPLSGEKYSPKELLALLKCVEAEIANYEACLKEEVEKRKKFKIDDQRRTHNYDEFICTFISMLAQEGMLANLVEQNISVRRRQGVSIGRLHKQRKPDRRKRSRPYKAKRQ
Procedure, shortened: as §1

EIF3F = EIF3F (UniProt O00303)
Procedure, shortened: as §1

EIF3H = EIF3H (UniProt O15372)
Procedure, shortened: as §1

FAM105A = molecular target: T3, FAM105A (UniProt Q9NUU6)
T3 sequence (whole entry): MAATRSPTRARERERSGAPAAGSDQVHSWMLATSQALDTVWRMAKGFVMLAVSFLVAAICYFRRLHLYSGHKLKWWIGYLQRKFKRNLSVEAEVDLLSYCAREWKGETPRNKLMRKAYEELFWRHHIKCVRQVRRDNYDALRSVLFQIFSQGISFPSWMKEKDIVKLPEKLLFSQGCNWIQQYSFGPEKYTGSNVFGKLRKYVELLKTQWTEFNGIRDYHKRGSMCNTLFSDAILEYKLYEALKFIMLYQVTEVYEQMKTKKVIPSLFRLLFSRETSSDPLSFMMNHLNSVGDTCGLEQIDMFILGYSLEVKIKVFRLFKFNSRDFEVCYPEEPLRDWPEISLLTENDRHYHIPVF
Procedure, shortened: as §1

OTUB1 = OTUB1 (UniProt Q96FW1)
Procedure, shortened: as §1

OTUD4 = molecular target: T4, OTUD4 (UniProt Q01804)
T4 sequence (whole entry): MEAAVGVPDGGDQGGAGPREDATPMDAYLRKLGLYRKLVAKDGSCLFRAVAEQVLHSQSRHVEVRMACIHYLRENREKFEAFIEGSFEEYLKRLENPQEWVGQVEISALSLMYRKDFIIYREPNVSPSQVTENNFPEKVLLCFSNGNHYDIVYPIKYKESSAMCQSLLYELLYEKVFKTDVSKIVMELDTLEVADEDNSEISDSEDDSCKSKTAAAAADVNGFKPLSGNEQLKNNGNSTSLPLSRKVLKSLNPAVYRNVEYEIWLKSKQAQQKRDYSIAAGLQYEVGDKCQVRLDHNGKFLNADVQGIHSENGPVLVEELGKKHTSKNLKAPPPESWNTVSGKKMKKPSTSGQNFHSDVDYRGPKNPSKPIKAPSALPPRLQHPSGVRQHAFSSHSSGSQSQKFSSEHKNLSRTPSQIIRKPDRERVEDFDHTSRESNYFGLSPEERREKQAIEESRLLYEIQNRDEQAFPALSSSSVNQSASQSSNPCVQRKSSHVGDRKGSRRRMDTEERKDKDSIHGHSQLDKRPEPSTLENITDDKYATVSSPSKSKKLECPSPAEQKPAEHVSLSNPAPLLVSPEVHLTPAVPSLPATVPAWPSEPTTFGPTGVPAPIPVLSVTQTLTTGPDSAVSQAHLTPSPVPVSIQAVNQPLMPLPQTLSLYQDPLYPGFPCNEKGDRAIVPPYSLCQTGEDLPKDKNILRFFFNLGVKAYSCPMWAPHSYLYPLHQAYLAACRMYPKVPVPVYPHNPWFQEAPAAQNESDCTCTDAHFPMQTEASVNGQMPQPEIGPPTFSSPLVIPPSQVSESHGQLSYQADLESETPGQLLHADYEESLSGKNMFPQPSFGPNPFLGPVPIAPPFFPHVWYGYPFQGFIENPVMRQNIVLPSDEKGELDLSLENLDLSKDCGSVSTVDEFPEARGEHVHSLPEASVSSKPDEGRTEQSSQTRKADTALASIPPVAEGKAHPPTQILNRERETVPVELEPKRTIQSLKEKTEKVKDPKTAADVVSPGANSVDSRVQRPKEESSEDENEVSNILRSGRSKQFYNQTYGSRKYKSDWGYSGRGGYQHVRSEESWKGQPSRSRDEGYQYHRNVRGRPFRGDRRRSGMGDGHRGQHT
Procedure, shortened: as §1

OTUD5 = molecular target: T5, OTUD5 (UniProt Q96G74)
T5 sequence (whole entry): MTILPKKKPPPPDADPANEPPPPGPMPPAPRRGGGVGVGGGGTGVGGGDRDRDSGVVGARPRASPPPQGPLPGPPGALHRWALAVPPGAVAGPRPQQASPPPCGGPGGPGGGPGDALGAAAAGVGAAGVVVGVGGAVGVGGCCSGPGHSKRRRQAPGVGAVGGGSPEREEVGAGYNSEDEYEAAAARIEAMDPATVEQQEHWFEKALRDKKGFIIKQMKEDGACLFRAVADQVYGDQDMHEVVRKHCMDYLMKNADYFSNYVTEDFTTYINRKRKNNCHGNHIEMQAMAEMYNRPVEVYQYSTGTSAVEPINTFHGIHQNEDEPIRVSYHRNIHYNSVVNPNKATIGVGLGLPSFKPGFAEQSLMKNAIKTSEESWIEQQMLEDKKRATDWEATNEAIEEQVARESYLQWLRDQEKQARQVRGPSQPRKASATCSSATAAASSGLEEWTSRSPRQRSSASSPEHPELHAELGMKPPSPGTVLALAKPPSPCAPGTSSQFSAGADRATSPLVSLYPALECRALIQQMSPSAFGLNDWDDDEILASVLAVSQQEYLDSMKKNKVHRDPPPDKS
Procedure, shortened: as §1

Measured: log2 ratio of Biotin-Ahx-Ub-VS probe labelling

Chain of EIF3F (O00303 whole entry): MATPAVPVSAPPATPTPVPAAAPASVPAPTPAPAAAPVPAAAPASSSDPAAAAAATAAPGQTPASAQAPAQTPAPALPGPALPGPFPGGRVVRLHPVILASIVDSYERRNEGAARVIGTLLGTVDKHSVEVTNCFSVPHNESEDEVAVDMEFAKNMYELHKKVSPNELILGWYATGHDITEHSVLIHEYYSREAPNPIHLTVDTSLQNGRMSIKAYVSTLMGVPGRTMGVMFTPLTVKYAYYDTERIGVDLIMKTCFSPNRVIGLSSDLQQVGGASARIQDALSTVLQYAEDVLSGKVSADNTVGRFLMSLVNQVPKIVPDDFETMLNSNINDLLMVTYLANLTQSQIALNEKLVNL
Chain of EIF3H (O15372 whole entry): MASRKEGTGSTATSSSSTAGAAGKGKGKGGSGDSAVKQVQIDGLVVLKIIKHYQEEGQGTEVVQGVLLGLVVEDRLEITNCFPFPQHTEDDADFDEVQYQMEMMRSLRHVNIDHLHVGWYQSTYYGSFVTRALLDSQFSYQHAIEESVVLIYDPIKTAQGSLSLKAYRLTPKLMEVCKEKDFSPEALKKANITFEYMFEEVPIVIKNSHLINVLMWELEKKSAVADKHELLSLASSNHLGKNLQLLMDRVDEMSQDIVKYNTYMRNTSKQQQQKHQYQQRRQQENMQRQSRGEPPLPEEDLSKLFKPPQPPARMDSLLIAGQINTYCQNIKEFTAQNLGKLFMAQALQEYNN
Chain of ATXN3 (P54252 whole entry): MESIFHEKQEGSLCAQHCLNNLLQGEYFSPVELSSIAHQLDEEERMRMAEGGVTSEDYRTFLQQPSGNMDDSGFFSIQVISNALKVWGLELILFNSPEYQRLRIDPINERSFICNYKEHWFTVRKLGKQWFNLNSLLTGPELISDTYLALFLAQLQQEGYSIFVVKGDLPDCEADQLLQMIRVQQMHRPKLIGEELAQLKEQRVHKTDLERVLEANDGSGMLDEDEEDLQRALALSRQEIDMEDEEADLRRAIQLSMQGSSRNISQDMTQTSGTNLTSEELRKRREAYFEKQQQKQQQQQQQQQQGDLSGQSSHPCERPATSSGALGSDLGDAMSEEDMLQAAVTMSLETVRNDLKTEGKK
Chain of OTUB1 (Q96FW1 whole entry): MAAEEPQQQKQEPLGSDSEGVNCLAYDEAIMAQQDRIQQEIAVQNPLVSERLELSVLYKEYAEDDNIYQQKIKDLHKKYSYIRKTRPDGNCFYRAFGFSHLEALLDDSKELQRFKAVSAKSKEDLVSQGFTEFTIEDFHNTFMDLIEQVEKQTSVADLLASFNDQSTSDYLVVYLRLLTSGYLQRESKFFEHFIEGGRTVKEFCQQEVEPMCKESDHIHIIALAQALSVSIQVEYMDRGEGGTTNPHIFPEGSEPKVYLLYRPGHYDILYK

O=C(CCl)N1CCC(C(=O)N2CCCCCC2)CC1
inactive: ALG13 0.205 | ATXN3 -0.407 | BAP1 -0.398 | EIF3F -0.0762 | EIF3H 0.0816 | FAM105A -0.0217 | OTUB1 0.0563 | OTUD4 -0.035 | OTUD5 -0.328
